# Columns and labels:
# Assay in all cases: DAPPL (digital affinity profiling via proximity ligation, sequencing); 10 mM Tris-HCl pH 7.5, 50 mM NaCl, 1 mM DTT, 4% glycerol, room temperature, 30 min; GST-TFs on glutathione beads, 16-mer random dsDNA library, 0.1% formaldehyde crosslink after washing; high values mean tight binding
# FLI1 = target: T1, FLI1 (Homo sapiens, UniProt Q01543 1-452); details: protein: recombinant; tags: N-terminal GST; dsDNA, one strand shown
# T1 sequence: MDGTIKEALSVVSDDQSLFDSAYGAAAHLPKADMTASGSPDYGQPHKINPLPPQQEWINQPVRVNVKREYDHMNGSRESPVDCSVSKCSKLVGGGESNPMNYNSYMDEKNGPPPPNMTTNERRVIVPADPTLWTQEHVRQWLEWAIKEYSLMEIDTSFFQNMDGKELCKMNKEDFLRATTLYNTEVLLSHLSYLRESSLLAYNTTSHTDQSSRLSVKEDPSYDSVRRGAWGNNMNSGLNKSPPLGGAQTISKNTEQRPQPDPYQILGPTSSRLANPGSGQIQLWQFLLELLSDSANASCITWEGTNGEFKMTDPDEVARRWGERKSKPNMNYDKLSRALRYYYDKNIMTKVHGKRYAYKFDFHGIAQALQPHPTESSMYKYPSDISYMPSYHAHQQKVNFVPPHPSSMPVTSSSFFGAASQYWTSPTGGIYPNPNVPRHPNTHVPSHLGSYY
# Outline: (§1)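 Binding signal is defined as a hexamer's read frequency for one factor over its frequency for the tag-only sample. To obtain reads, GST-fused human transcription factors were expressed in yeast, captured on glutathione beads, barcoded with DNA and pooled with that sample. Pools met 200 nmole of a 16-mer random double-stranded DNA library in Tris/NaCl/DTT/glycerol buffer for 30 min at room temperature before washing, 0.1% formaldehyde crosslinking, proximity ligation (BsaI/T4 ligase, 1 h, 37 °C), PCR and Illumina NextSeq500 sequencing.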
# ELK1 = target: T2, ELK1 (Homo sapiens, UniProt P19419 1-428); details: protein: recombinant; tags: N-terminal GST; dsDNA, one strand shown
# T2 sequence: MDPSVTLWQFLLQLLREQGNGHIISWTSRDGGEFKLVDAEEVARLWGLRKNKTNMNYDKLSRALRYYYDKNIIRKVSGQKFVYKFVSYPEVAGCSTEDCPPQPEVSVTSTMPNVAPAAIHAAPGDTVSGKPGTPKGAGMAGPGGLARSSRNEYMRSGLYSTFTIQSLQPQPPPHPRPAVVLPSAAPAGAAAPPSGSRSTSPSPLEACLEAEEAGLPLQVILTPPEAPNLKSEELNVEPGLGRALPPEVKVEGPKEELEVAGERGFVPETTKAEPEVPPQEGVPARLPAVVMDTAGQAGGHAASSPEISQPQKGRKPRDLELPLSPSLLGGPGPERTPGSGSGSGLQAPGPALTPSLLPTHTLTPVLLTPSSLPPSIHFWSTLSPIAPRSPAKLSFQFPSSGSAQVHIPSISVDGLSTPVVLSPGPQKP
# Outline: as §1
# GABPA = target: T3, GABPA (Homo sapiens, UniProt Q06546 1-454); details: protein: recombinant; tags: N-terminal GST; dsDNA, one strand shown
# T3 sequence: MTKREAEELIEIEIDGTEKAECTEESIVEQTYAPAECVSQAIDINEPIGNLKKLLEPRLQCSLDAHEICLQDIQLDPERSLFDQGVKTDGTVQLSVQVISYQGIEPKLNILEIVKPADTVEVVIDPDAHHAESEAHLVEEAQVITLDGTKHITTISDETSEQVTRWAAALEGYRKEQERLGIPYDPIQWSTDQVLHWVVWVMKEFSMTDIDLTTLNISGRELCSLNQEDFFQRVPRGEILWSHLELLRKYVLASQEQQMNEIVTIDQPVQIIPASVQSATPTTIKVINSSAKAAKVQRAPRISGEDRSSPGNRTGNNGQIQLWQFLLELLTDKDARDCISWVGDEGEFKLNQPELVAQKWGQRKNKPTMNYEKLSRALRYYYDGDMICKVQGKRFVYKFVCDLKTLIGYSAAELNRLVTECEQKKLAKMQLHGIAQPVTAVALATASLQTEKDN
# Outline: as §1
# ERG = target: T4, ERG (Homo sapiens, UniProt P11308 1-479); details: protein: recombinant; tags: N-terminal GST; dsDNA, one strand shown
# T4 sequence: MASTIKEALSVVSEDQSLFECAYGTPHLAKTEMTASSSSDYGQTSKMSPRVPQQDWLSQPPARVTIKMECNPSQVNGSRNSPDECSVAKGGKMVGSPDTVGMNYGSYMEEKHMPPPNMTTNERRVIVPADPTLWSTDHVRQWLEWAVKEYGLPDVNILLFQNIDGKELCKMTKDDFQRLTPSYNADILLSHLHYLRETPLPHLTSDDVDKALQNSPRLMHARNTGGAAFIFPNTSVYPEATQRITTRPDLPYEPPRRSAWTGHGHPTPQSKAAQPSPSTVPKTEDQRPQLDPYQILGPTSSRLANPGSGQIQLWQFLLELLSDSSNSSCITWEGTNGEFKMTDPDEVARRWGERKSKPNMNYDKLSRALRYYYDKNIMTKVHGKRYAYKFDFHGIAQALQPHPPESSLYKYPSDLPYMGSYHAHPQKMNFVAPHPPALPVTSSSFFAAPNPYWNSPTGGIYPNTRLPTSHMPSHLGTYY
# Outline: as §1
# ELF1 = ELF1 (Homo sapiens, UniProt P32519 1-619); details: protein: recombinant; tags: N-terminal GST; dsDNA, one strand shown
# Outline: as §1
# EHF = target: T5, EHF (Homo sapiens, UniProt Q9NZC4 1-300); details: protein: recombinant; tags: N-terminal GST; dsDNA, one strand shown
# T5 sequence: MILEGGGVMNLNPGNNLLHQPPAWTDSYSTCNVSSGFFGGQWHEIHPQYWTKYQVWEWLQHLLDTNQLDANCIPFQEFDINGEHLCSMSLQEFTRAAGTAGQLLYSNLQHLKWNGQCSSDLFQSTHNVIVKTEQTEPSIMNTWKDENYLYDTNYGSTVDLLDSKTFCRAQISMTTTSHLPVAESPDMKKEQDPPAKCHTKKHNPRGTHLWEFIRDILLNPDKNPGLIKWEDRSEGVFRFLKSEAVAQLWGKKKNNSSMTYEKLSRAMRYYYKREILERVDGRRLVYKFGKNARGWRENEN
# Outline: as §1
# SPI1 = SPI1 (Homo sapiens, UniProt P17947 1-270); details: protein: recombinant; tags: N-terminal GST; dsDNA, one strand shown
# Outline: as §1
# SPIB = SPIB (Homo sapiens, UniProt Q01892 1-262); details: protein: recombinant; tags: N-terminal GST; dsDNA, one strand shown
# Outline: as §1
# ELK3 = target: T6, ELK3 (Homo sapiens, UniProt P41970 1-407); details: protein: recombinant; tags: N-terminal GST; dsDNA, one strand shown
# T6 sequence: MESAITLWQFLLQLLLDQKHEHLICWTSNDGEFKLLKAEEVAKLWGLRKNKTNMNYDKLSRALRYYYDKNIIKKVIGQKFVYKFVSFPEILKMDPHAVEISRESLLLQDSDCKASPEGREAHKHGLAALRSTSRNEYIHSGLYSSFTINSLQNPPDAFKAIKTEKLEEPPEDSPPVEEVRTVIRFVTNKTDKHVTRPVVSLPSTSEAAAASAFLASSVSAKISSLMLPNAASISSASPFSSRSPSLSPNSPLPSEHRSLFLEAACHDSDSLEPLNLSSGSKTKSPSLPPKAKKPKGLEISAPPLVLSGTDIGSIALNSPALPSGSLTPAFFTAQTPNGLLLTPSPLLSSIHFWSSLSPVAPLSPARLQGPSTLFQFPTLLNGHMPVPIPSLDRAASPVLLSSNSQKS
# Outline: as §1
# FEV = target: T7, FEV (Homo sapiens, UniProt Q99581 1-238); details: protein: recombinant; tags: N-terminal GST; dsDNA, one strand shown
# T7 sequence: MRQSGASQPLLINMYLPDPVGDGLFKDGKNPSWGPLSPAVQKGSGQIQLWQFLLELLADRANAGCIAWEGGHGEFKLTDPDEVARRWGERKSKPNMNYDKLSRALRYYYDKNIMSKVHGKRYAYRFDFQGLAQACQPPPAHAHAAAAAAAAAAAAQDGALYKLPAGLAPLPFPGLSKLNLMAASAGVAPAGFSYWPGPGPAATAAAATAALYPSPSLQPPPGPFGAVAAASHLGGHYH
# Outline: as §1
# ETV5 = ETV5 (Homo sapiens, UniProt P41161 1-510); details: protein: recombinant; tags: N-terminal GST; dsDNA, one strand shown
# Outline: as §1
# HSF1 = HSF1 (Homo sapiens, UniProt Q00613 1-529); details: protein: recombinant; tags: N-terminal GST; chain copies: 3; dsDNA, one strand shown
# Outline: as §1
# SPIC = target: T8, SPIC (Homo sapiens, UniProt Q8N5J4 1-248); details: protein: recombinant; tags: N-terminal GST; dsDNA, one strand shown
# T8 sequence: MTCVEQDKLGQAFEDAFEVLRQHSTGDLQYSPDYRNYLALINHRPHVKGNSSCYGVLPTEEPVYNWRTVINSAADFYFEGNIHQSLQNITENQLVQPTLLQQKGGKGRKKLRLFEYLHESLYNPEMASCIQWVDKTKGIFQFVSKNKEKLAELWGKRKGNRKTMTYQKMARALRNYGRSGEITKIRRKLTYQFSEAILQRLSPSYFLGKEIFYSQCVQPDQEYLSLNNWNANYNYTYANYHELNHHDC
# Outline: as §1
# ELF4 = ELF4 (Homo sapiens, UniProt Q99607 1-663); details: protein: recombinant; tags: N-terminal GST; dsDNA, one strand shown
# Outline: as §1
# ELK4 = target: T9, ELK4 (Homo sapiens, UniProt P28324-2 1-405); details: protein: recombinant; tags: N-terminal GST; dsDNA, one strand shown
# T9 sequence: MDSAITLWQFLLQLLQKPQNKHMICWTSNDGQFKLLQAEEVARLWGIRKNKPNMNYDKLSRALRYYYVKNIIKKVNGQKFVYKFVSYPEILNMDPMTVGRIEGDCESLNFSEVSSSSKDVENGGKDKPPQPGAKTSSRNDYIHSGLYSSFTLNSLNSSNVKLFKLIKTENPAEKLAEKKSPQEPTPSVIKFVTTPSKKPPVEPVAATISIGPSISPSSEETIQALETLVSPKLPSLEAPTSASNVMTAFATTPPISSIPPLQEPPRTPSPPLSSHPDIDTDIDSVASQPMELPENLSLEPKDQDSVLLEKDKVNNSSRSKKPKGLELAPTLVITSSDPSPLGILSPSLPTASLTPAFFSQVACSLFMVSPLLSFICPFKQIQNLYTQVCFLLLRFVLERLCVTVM
# Outline: as §1
# ETV2 = target: T10, ETV2 (Homo sapiens, UniProt O00321 1-342); details: protein: recombinant; tags: N-terminal GST; dsDNA, one strand shown
# T10 sequence: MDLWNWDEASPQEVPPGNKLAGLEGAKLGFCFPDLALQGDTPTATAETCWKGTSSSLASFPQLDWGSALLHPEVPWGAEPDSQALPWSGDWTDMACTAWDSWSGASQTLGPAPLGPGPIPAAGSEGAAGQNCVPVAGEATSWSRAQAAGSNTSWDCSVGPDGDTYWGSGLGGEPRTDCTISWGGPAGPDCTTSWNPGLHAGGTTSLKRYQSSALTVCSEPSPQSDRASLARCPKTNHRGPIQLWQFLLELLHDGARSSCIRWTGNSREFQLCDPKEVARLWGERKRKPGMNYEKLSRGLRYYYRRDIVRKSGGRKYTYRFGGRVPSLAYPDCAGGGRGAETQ
# Outline: as §1
# ELF3 = target: T11, ELF3 (Homo sapiens, UniProt P78545 1-371); details: protein: recombinant; tags: N-terminal GST; dsDNA, one strand shown
# T11 sequence: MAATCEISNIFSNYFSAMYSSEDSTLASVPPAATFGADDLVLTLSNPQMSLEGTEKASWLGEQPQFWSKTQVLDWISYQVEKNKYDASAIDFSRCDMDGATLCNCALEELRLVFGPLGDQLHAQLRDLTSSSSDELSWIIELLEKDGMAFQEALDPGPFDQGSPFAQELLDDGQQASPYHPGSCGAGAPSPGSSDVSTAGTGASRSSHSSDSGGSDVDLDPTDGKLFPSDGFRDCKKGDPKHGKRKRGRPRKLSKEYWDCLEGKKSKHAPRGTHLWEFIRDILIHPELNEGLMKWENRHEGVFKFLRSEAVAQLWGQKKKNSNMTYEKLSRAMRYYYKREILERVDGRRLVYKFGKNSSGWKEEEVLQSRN
# Outline: as §1
# CRX = CRX (Homo sapiens, UniProt O43186 1-299); details: protein: recombinant; tags: N-terminal GST; dsDNA, one strand shown
# Outline: as §1
# ETV1 = ETV1 (Homo sapiens, UniProt P50549 1-477); details: protein: recombinant; tags: N-terminal GST; dsDNA, one strand shown
# Outline: as §1
# Sequence of ETV5 (P41161 whole entry): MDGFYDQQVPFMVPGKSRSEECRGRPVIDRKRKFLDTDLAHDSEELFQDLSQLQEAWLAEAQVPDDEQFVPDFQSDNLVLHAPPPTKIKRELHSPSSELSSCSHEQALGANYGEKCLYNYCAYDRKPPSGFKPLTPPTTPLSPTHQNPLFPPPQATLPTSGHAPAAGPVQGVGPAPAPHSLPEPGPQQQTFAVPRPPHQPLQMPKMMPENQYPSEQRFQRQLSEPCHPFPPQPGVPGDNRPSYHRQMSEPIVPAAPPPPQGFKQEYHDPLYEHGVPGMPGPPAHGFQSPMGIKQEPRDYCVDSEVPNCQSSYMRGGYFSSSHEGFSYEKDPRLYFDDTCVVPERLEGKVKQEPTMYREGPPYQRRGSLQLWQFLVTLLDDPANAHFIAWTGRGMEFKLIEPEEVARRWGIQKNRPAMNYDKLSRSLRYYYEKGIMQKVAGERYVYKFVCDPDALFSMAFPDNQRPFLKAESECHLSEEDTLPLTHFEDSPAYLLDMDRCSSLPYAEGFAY
# Sequence of ELF1 (P32519 whole entry): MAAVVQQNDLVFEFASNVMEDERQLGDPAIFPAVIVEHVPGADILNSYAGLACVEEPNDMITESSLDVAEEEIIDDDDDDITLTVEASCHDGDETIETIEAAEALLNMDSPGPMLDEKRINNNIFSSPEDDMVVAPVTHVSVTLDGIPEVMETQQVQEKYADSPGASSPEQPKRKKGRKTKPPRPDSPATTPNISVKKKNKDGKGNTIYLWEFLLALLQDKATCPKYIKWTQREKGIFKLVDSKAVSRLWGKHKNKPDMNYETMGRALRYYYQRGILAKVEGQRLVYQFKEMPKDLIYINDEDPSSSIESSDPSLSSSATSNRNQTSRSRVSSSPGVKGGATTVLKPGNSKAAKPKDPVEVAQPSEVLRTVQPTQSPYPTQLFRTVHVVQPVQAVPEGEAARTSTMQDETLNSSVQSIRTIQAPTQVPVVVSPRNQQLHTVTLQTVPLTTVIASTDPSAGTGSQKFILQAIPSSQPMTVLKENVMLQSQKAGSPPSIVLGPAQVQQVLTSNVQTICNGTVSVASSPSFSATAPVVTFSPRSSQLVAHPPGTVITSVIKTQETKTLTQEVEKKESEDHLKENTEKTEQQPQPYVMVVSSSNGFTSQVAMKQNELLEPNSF
# Sequence of ETV1 (P50549 whole entry): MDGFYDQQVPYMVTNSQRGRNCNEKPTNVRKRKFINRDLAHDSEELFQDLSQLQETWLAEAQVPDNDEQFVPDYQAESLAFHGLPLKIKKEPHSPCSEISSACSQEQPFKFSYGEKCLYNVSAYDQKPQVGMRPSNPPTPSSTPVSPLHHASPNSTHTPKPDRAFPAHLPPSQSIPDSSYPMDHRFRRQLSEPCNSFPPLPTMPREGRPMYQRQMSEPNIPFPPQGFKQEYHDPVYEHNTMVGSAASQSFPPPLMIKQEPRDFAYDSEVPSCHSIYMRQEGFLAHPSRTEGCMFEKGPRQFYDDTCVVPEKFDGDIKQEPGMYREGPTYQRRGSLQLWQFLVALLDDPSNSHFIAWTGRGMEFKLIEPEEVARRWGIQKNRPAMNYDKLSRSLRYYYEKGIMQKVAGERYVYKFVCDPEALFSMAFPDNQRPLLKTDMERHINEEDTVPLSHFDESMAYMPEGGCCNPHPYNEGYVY
# Sequence of HSF1 (Q00613 whole entry): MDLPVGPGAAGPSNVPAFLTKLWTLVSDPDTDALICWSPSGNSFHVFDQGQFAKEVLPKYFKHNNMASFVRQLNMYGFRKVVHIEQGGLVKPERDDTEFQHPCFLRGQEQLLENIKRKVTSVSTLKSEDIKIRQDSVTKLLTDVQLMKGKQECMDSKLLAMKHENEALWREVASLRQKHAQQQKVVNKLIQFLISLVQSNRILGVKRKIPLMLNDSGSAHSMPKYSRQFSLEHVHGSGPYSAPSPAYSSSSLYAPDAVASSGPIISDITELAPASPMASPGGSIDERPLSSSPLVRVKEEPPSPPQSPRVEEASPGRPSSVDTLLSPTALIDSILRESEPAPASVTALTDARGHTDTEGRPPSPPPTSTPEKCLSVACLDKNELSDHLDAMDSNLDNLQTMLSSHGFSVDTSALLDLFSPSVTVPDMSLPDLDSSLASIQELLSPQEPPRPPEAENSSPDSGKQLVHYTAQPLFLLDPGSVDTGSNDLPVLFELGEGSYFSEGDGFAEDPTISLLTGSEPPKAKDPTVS
# Sequence of ELF4 (Q99607 whole entry): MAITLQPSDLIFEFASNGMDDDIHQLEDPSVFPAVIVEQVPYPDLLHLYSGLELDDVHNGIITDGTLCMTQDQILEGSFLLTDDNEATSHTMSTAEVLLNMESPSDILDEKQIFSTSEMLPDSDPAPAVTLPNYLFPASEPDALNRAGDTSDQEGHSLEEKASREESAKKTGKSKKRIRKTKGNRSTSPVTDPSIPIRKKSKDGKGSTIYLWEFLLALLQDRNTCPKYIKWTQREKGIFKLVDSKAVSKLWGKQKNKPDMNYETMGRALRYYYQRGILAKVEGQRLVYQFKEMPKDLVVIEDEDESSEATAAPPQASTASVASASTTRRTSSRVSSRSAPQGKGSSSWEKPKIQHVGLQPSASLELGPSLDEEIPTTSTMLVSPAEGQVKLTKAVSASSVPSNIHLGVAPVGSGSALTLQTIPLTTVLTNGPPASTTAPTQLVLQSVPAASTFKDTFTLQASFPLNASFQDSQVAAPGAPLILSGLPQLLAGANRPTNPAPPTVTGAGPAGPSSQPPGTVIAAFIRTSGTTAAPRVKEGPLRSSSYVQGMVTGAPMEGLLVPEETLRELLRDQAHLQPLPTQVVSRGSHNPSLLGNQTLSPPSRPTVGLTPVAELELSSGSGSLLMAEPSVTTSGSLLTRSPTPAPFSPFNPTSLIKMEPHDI
# Sequence of CRX (O43186 whole entry): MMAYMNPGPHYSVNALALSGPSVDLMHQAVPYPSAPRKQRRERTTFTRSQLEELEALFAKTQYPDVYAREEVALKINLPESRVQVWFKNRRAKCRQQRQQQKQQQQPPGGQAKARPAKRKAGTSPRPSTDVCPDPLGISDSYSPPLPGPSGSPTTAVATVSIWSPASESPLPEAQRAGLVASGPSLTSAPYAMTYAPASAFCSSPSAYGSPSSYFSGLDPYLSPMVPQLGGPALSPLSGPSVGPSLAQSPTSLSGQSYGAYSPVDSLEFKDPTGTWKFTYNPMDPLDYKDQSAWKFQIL
# Sequence of SPIB (Q01892 whole entry): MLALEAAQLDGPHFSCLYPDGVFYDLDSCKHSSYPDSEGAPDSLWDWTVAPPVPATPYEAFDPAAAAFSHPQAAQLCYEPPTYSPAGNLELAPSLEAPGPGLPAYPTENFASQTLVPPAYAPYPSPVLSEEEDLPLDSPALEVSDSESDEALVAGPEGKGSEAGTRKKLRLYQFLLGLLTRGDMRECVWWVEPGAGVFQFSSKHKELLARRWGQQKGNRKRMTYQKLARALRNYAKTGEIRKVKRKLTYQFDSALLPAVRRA
sequence,measurement,setting,value
CTGACT,binding signal,FLI1,"1.25 fold enrichment (6-mer frequency, TF over GST control)"
same,binding signal,ELK1,"1.26 fold enrichment (6-mer frequency, TF over GST control)"
same,binding signal,GABPA,"1.29 fold enrichment (6-mer frequency, TF over GST control)"
same,binding signal,ERG,"1.22 fold enrichment (6-mer frequency, TF over GST control)"
same,binding signal,ELF1,"1.32 fold enrichment (6-mer frequency, TF over GST control)"
same,binding signal,EHF,"1.31 fold enrichment (6-mer frequency, TF over GST control)"
same,binding signal,SPI1,"1.27 fold enrichment (6-mer frequency, TF over GST control)"
same,binding signal,SPIB,"1.43 fold enrichment (6-mer frequency, TF over GST control)"
same,binding signal,ELK3,"1.26 fold enrichment (6-mer frequency, TF over GST control)"
same,binding signal,FEV,"1.32 fold enrichment (6-mer frequency, TF over GST control)"
same,binding signal,ETV5,"1.23 fold enrichment (6-mer frequency, TF over GST control)"
same,binding signal,HSF1,"1.05 fold enrichment (6-mer frequency, TF over GST control)"
same,binding signal,SPIC,"1.24 fold enrichment (6-mer frequency, TF over GST control)"
same,binding signal,ELF4,"1.37 fold enrichment (6-mer frequency, TF over GST control)"
same,binding signal,ELK4,"1.22 fold enrichment (6-mer frequency, TF over GST control)"
same,binding signal,ETV2,"1.48 fold enrichment (6-mer frequency, TF over GST control)"
same,binding signal,ELF3,"1.52 fold enrichment (6-mer frequency, TF over GST control)"
same,binding signal,CRX,"1.07 fold enrichment (6-mer frequency, TF over GST control)"
same,binding signal,ETV1,"1.4 fold enrichment (6-mer frequency, TF over GST control)"
